{
  "source": "PubChem BioAssay (NCI)",
  "note": "About 83,000 compounds went through this panel and 20% of them were active in at least one assay; those are over-represented in the sample as a whole.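 Negative percent growth values reflect cell death: -40 means 40% of the cells present at the start died, and -100 means all died.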 Activity calls are given as the source filed them. How the source made its calls: active means growth percent below 10; inactive means the rest.",
  "data": [
    {"tested_on": "A549/ATCC NSCLC", "experiment": "NCI-60 one-dose screen, 48 h (100 = growth as untreated, 0 = no growth, -100 = all killed)", "conditions": "10 µM unless noted", "values": [
      {"smiles": "Nc1[nH]n2cc(-c3ccc(F)cc3)nc2c1N=Nc1ccc(S(N)(=O)=O)cc1", "growth": "84.6% (inactive)"},
      {"smiles": "O=C(Nc1ncccc1OCc1ccccc1)NC1CCCCCC1", "growth": "97.8% (inactive)"},
      {"smiles": "CCNc1nc(O)c(/C=C2\\C=Nc3ncccc32)s1", "growth": "11.1% (inactive)"},
      {"smiles": "Cn1cc(-c2nn3cc(-c4cccs4)nc3s2)c2cc(F)ccc21", "growth": "37.7% (inactive)"},
      {"smiles": "Cc1ccc(-c2nc(/C=C3/C(=O)Nc4ccc(F)cc43)c3ccccn23)cc1", "growth": "81.8% (inactive)"},
      {"smiles": "O=[N+]([O-])c1ccc(-c2cn3nc(-c4c[nH]c5ccccc45)sc3n2)cc1", "growth": "86.9% (inactive)"},
      {"smiles": "O=C(CI)NC(=O)NC(=O)NCc1ccccc1", "growth": "92.9% (inactive)"},
      {"smiles": "O=C(Nc1cc(Cl)ccc1O)c1cccc(Nc2ccnc(C(F)(F)F)c2)c1", "growth": "37.1% (inactive)"},
      {"smiles": "N#Cc1c(Nc2ccc(N3CCOCC3)cc2)nc(SCC(=O)c2ccc(Br)cc2)nc1-c1ccccc1", "growth": "97.3% (inactive)"},
      {"smiles": "COc1cc(OC)c(/C=C/C(=O)c2c(O)cc(OC)c(C3CCN(C)CC3)c2OC)c(OC)c1", "growth": "-60.7% (active)"},
      {"smiles": "CCS/C(Nc1ccccc1)=C(\\C#N)C(=O)Nc1ccc(OC)cc1", "growth": "34.6% (inactive)"},
      {"smiles": "C=CN(C(=O)N1CCN(c2cc3c(cc2F)c(=O)c(C(=O)O)cn3C2CC2)CC1)c1nc(-c2ccc(OC)cc2)cs1", "growth": "16.6% (inactive)"},
      {"smiles": "O=C(Nc1ccccc1[N+](=O)[O-])c1ccc(Cl)c(Cl)c1", "growth": "104% (inactive)"},
      {"smiles": "CCn1cc(CNc2ccc(C(=O)Nc3cc4cc(OC)c(OC)cc4c(C)n3)cc2)cn1", "growth": "48.1% (inactive)"}
    ]}
  ]
}
